Assay results reported in PubChem BioAssay (Tox21).
Results filed as inconclusive are left out. Activity calls are given as the source filed them. Calls follow the shape of the full dose curve.

Assay: p53 small molecule agonists, cell-based qHTS assay with rat liver microsomes (AID 1963578)
Settings: HCT-116 p53RE-bla, beta-lactamase ratio, 16 h; series mostly up to 66 µM; activation: at the top concentration
From the text: U.S. Tox21 Program National Center for Advancing Translational Sciences [NCATS] Division of Preclinical Innovation [DPI] U.S. Environmental Protection Agency [EPA] National Institutes of Environmental Health Sciences [NIEHS] National Toxicology Program [NTP] U.S. Food and Drug Administration [FDA] Tox21 Assay Overview: p53, a tumor suppressor protein, is activated following cellular insult, including DNA damage and other cellular stresses. The activation of p53 regulates cell fate by inducing DNA repair, cell cycle arrest, apoptosis, or cellular senescence. The activation of p53, therefore, is a good indicator of DNA damage and other cellular stresses. […] The activation of the reporter gene under culture conditions can be detected by fluorescence intensity. This cell line was used to screen the Tox21 10K compound library in the condition of presence of rat liver microsomes and to identify agonists that activate the p53 signaling pathway after in vitro metabolic activation (Ooka et al., Archive of Toxicology 96:1975-1987, 2022).
Tox21 Assay Protocol Summary: The p53RE-bla cells were dispensed at 4,000cells/3ul/well in 1536-well black-clear bottom plates. After the assay plates were incubated at 37 C, 5% CO2 incubator for 5 hours, 23 nL of compounds dissolved in DMSO, positive controls or DMSO only was transferred to the assay plate. Following compound addition, 3 uL of rat liver microsomes (Molecular Toxicology, Boone, NC) at final concentration of 0.5 mg/mL and 1uL of Beta-Nicotinamide adenine dinucleotide 2-phosphate (NADPH) at final concentration of 0.5 mg/mL were transferred to the assay plate. The plates were incubated at 37 C for 16 hours. 1 uL of LiveBLAzer detection mixture was added to each well and the plates were incubated at room temperature in the dark for 2 h.
% is scaled to controls: 0 for no effect and ±100 for the full control effect.

**Q.** With CCO[Si](CCCN=C=O)(OCC)OCC as the molecule, how does the “activation” value read?
**A.** The value was -2.72% (inactive).

**Q.** With C1CSCCS1 as the molecule, how does the “activation” value read?
**A.** Its value is -2.17% (inactive).

**Q.** For CCCCCCCCCCCCCCCCC, which “activation” value is on record?
**A.** Its value is -1.14% (inactive).

**Q.** With CC1=C(CC(=O)O)c2cc(F)ccc2/C1=C\c1ccc(S(C)=O)cc1 (stereo not given) as the molecule, how does the Potency read?
**A.** The Potency was “inactive”.

**Q.** With COc1ccccc1C=O as the molecule, how does the “activation” value read?
**A.** The value was 0.0432% (inactive).

**Q.** With O=C(O)CC(=O)O as the molecule, how does the “activation” value read?
**A.** Its value is -1.67% (inactive).

**Q.** For CC(=O)CC(=O)Nc1ccc2[nH]c(=O)[nH]c2c1, which “activation” value is on record?
**A.** The value was 0.168% (inactive).

**Q.** For CC(C)OC(=O)C(O)(CC(=O)O)CC(=O)O, which “activation” value is on record?
**A.** Its value is -3.14% (inactive).

**Q.** With CC1=CC[C@@H](C(C)(C)O)CC1 as the molecule, how does the “activation” value read?
**A.** The value was -0.441% (inactive).

**Q.** With Cc1c(C)c2c(c(C)c1O)CCC(C)(COc1ccc(CC3SC(=O)NC3=O)cc1)O2 (stereo not given) as the molecule, how does the Potency read?
**A.** Its Potency is “inactive”.

**Q.** With CC(C)(C)c1ccc(C(=O)CCCCl)cc1 as the molecule, how does the “activation” value read?
**A.** Its value is -0.036% [at 30.3 µM] (inactive).

**Q.** For CC(C)(C)NC[C@H](O)COc1nsnc1N1CCOCC1, which Potency is on record?
**A.** Its Potency is “inactive”.

**Q.** Which “activation” value does the source give for C=C(C)[C@@H]1CCC2=CCC[C@@H](C)[C@]2(C)C1 here?
**A.** The value was 1.17% (inactive).

**Q.** With O=C(C(=O)c1ccco1)c1ccco1 as the molecule, how does the “activation” value read?
**A.** Its value is -0.396% (inactive).

**Q.** Which Potency does the source give for C=C(CC)C(=O)c1ccc(OCC(=O)O)c(Cl)c1Cl here?
**A.** The Potency was “inactive”.

**Q.** For C1=C\CC/C=C\CC/C=C\CC/1, which “activation” value is on record?
**A.** Its value is -0.186% (inactive).

**Q.** For Cc1cnccn1, which “activation” value is on record?
**A.** Its value is -4.23% (inactive).

**Q.** With O as the molecule, how does the Potency read?
**A.** The Potency was “inactive”.

**Q.** For CCc1cnc(C(=O)O)c(C(=O)O)c1, which “activation” value is on record?
**A.** The value was -0.466% (inactive).

**Q.** With COc1nc(N)nc2nc[nH]c12 as the molecule, how does the “activation” value read?
**A.** Its value is -1.57% (inactive).

**Q.** For Fc1c(F)c(F)c(Br)c(F)c1F, which “activation” value is on record?
**A.** The value was -1.01% (inactive).

**Q.** Which Potency does the source give for O=C(c1ccc(OCCN2CCCCC2)cc1)c1c(-c2ccc(O)cc2)sc2cc(O)ccc12 here?
**A.** The Potency was “inactive”.

**Q.** With C=CC(C)(CCC=C(C)C)OC=O (stereo not given) as the molecule, how does the “activation” value read?
**A.** The value was 0.393% (inactive).

**Q.** Which “activation” value does the source give for CCCCCC/C=C/C(=O)OC here?
**A.** The value was -0.0196% (inactive).

**Q.** For CC1CC(O)CC(C)(C)C1 (stereo not given), which “activation” value is on record?
**A.** The value was -0.38% (inactive).

**Q.** With CC(C)CCCC(C)CCO (stereo not given) as the molecule, how does the “activation” value read?
**A.** Its value is 3.37% (inactive).

**Q.** Which “activation” value does the source give for CCCCCCCCO[C@@H]1O[C@H](CO)[C@@H](O)[C@H](O)[C@H]1O here?
**A.** Its value is -0.0372% (inactive).

**Q.** Which “activation” value does the source give for CCn1c2ccccc2c2ccccc21 here?
**A.** The value was -0.441% (inactive).

**Q.** For CC(C)COC(=O)c1ccc(N)cc1, which “activation” value is on record?
**A.** Its value is -0.27% [at 30.3 µM] (inactive).

**Q.** With [Cl][Eu]([Cl])[Cl] as the molecule, how does the “activation” value read?
**A.** Its value is 0.789% (inactive).

**Q.** With CC/C=C\C#N as the molecule, how does the “activation” value read?
**A.** Its value is 0.861% (inactive).

**Q.** For O=C(O)CN(CCCN(CC(=O)O)CC(=O)O)CC(=O)O, which activation is on record?
**A.** The activation was -0.0734% [at 13.6 µM] (inactive).

**Q.** For CC(=O)Nc1ccc(N=Nc2cc(C)ccc2O)cc1, which “activation” value is on record?
**A.** The value was -0.0117% (inactive).

**Q.** Which “activation” value does the source give for OCCN1CCN(CCCN2c3ccccc3C=Cc3ccccc32)CC1 here?
**A.** The value was 0.989% [at 30.3 µM] (inactive).

**Q.** For Nc1ccc(NCCO)c([N+](=O)[O-])c1, which “activation” value is on record?
**A.** Its value is -2.97% (inactive).

**Q.** For CS(C)(=O)=O, which “activation” value is on record?
**A.** Its value is -3% (inactive).

**Q.** With C=C(C)C(=O)OCCNC(C)(C)C as the molecule, how does the “activation” value read?
**A.** The value was -2.37% (inactive).

**Q.** For CCCCCCCC(=O)[O-].CCCCCCCC(=O)[O-].[Zn+2], which “activation” value is on record?
**A.** The value was -3.15% [at 30.3 µM] (inactive).

**Q.** For CC(CO)c1ccccc1 (stereo not given), which “activation” value is on record?
**A.** Its value is 0.186% (inactive).

**Q.** For CCCc1ccccc1, which “activation” value is on record?
**A.** The value was 0.146% (inactive).
